Reference: PubChem BioAssay (NCATS)
Inconclusive results are not listed. Where a call stands in place of a potency, no number is given. Activity calls are given as the source filed them. Calls follow the shape of the dose curve; as a rule, active = well fitted curve in the direction sought with a large enough effect; inconclusive = small, poorly fitted or top-dose-only effect, or another doubt; inactive = no such curve, though single readings can be large; an effect the other way counts as inactive or inconclusive.

What was measured:
[1] = qHTS of pediatric cancer cell lines to identify multiple opportunities for drug repurposing: Primary screen for NB-EBc1 cells (AID 1347095)
In short: (§1)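 Cells seeded at 500-1,000 cells/well in growth media, rested 5 hours at 37 degrees C, 5% CO2, then dosed; MIPE compounds at 11-point (from 0.78 nM) and NPC at 8-point (from 0.59 nM) final concentrations. Viability by CellTiter-Glo luminescence after 48 hours.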

[2] = qHTS of pediatric cancer cell lines to identify multiple opportunities for drug repurposing: Primary screen for U-2 OS cells (AID 1347096); also: nearly all actives have a fitted effect of over 50% in size
In short: (§2)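 Viability after 48 h compound treatment at 37C, 500-1,000 cells/well, read as ATP luminescence with CellTiter-Glo. Primary screens used 11-point (MIPE, 0.78 nM-46 µM) or 8-point (NPC, 0.59 nM-46 µM) final concentrations; follow-up screens used 11-point dilutions.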

[3] = qHTS of pediatric cancer cell lines to identify multiple opportunities for drug repurposing: Primary screen for Saos-2 cells (AID 1347097); also: nearly all actives have a fitted effect of over 40% in size
In short: as §1

[4] = qHTS of pediatric cancer cell lines to identify multiple opportunities for drug repurposing: Primary screen for SK-N-SH cells (AID 1347098); also: nearly all actives have a fitted effect of over 65% in size
In short: (§3)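 Cells (500-1,000/well) rested 5 h, then received compounds for 48 h; metabolically active cells were measured by CellTiter-Glo luminescence. Final concentrations spanned up to 46 µM (MIPE, 11-point) or 0.59 nM-46 µM (NPC, 8-point) in primary screens, 11-point in follow-ups.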

[5] = qHTS of pediatric cancer cell lines to identify multiple opportunities for drug repurposing: Primary screen for NB1643 cells (AID 1347099); also: nearly all actives have a fitted effect of over 50% in size
In short: as §1

[6] = qHTS of pediatric cancer cell lines to identify multiple opportunities for drug repurposing: Primary screen for LAN-5 cells (AID 1347100)
In short: as §2

[7] = qHTS of pediatric cancer cell lines to identify multiple opportunities for drug repurposing: Primary screen for BT-12 cells (AID 1347101); also: nearly all actives have a fitted effect of over 25% in size
In short: as §3

[8] = qHTS of pediatric cancer cell lines to identify multiple opportunities for drug repurposing: Primary screen for Rh18 cells (AID 1347102); also: nearly all actives have a fitted effect of over 65% in size
In short: as §2

[9] = qHTS of pediatric cancer cell lines to identify multiple opportunities for drug repurposing: Primary screen for OHS-50 cells (AID 1347103); also: nearly all actives have a fitted effect of over 40% in size
In short: as §3

[10] = qHTS of pediatric cancer cell lines to identify multiple opportunities for drug repurposing: Primary screen for RD cells (AID 1347104); also: nearly all actives have a fitted effect of over 55% in size
In short: as §1
Potency is read from the fitted curve at half-maximal effect.

Compound | Potency [1] | Potency [2] | Potency [3] | Potency [4] | Potency [5] | Potency [6] | Potency [7] | Potency [8] | Potency [9] | Potency [10]
O=C(c1ccc(F)cc1)N1CCC[C@H](c2nc(-c3ccc(F)cc3)no2)C1 | inactive | inactive | inactive | 13.6 µM (active) | inactive | inactive | inactive | inactive | inactive | inactive
C=C1C[C@@]2(O)O[C@@]3(C[C@H]2C(C)C)[C@H](C)CC[C@H]13 | inactive | inactive | inactive | inactive | inactive | inactive | inactive | inactive | inactive | inactive
COC1=C(OC)C(=O)C(CC=C(C)CCC=C(C)CCC=C(C)CCC=C(C)CCC=C(C)CCC=C(C)CCC=C(C)CCC=C(C)CCC=C(C)CCC=C(C)C)=C(C)C1=O | inactive | inactive | inactive | inactive | inactive | inactive | inactive | inactive | inactive | inactive
O=C(O)C=Cc1ccc(Cn2ccnc2)cc1 | inactive | inactive | inactive | inactive | inactive | inactive | inactive | inactive | inactive | inactive
COc1ccc(Nc2cc(-c3cnc(N)nc3)nc(N3CCOCC3)n2)cn1 | 2.96 µM (active) | 14.8 µM (active) | 1.18 µM (active) | 7.64 µM (active) | 2.96 µM (active) | 4.18 µM (active) | 21.7 µM (active) | 6.62 µM (active) | 0.385 µM (active) | 4.18 µM (active)
O=C(O)C(=O)Nc1cccc(C2=NN=N[N]2)c1 | inactive | inactive | inactive | inactive | inactive | inactive | inactive | inactive | inactive | inactive
CN(C)c1ccc(C(=O)NCCCCCCC(=O)NO)cc1 | 0.469 µM (active) | 1.18 µM (active) | 0.118 µM (active) | 2.41 µM (active) | 0.296 µM (active) | 0.132 µM (active) | 1.53 µM (active) | 0.0935 µM (active) | 0.344 µM (active) | 2.09 µM (active)
O=C(CCCCCCC(=O)Nc1cccnc1)NO | 4.18 µM (active) | 11.8 µM (active) | 13.2 µM (active) | 6.07 µM (active) | 2.96 µM (active) | 2.64 µM (active) | 10.9 µM (active) | 4.69 µM (active) | 4.32 µM (active) | 16.6 µM (active)
Cc1cc(-c2nnc3n2CCCCC3)c(C)n1-c1ccccc1 | inactive | inactive | inactive | inactive | inactive | inactive | inactive | inactive |  | inactive
NC(=O)Nc1cc(-c2ccc(CN3CCOCC3)cc2)sc1C(N)=O | 0.235 µM (active) | 18.7 µM (active) | 2.35 µM (active) | 1.36 µM (active) | 0.0296 µM (active) | 0.0332 µM (active) | 24.3 µM (active) |  | 0.217 µM (active) | 8.33 µM (active)
COc1cc([C@@H]2c3cc4c(cc3[C@@H](O[C@@H]3O[C@@H]5CO[C@@H](c6cccs6)O[C@@H]5[C@H](O)[C@@H]3O)[C@H]3COC(=O)[C@H]23)OCO4)cc(OC)c1O | 0.0372 µM (active) | 3.72 µM (active) | 0.59 µM (active) | 5.41 µM (active) | 0.132 µM (active) | 0.0372 µM (active) | 6.11 µM (active) |  | 0.485 µM (active) | 2.96 µM (active)
CC(C)C[C@H](NC(=O)[C@@H](NC(=O)c1cccc(-c2ccccc2)n1)[C@@H](C)O)B(O)O | 0.0833 µM (active) | 0.148 µM (active) | 5.9 µM (active) | 0.0607 µM (active) | 0.0743 µM (active) | 0.0332 µM (active) | 0.0685 µM (active) | 0.0469 µM (active) | 0.432 µM (active) | 0.118 µM (active)
Cn1cc(C[C@@H](N)C(=O)O)c2ccccc21 | inactive | inactive | inactive | inactive |  | inactive | inactive | inactive | inactive | inactive
OCCN1C[C@H](O)[C@@H](O)[C@H](O)[C@@H]1CO | inactive | inactive | inactive | inactive | inactive |  |  | inactive | inactive | inactive
COc1ccc(CCC(=O)c2c(O)cc(O[C@@H]3O[C@H](CO)[C@@H](O)[C@H](O)[C@@H]3O[C@@H]3O[C@@H](C)[C@H](O)[C@@H](O)[C@@H]3O)cc2O)cc1O | inactive | inactive | inactive | 13.6 µM (active) |  | inactive | inactive | inactive | inactive | 13.2 µM (active)
O=C(O)C[C@H](O)C[C@H](O)C=Cc1c(C2CC2)nc2ccccc2c1-c1ccc(F)cc1 | 20.9 µM (active) | 9.35 µM (active) | 0.833 µM (active) | 4.82 µM (active) | 9.35 µM (active) |  | 0.273 µM (active) | 4.69 µM (active) | 3.06 µM (active) | 18.7 µM (active)
C=CC(=O)Nc1ccc2ncnc(Nc3ccc(OCc4cccc(F)c4)c(Cl)c3)c2c1 | 0.0526 µM (active) | 5.9 µM (active) | 0.0296 µM (active) | 0.171 µM (active) |  | 0.001 µM (active) | 0.0172 µM (active) | 7.43 µM (active) | 0.0043 µM (active) | 0.0296 µM (active)

Compound | Potency [1] | Potency [2] | Potency [3] | Potency [4] | Potency [5] | Potency [6] | Potency [7] | Potency [8] | Potency [9] | Potency [10]
COc1cc(C)c(C=CC(C)=CC=CC(C)=CC(=O)O)c(C)c1C | inactive | inactive | inactive | inactive | inactive |  |  | inactive | 1.72 µM (active) | inactive
C=C(C)[C@@H]1CC[C@]2(C)CC[C@]3(C)[C@H](CC[C@@H]4[C@@]5(C)CC[C@H](O)C(C)(C)[C@H]5CC[C@]43C)[C@@H]12 | inactive | inactive | inactive | inactive | inactive | inactive | inactive | inactive | inactive | inactive
CN1[C@H]2CC(OC(=O)[C@@H](CO)c3ccccc3)C[C@H]1[C@H]1O[C@H]12 (stereo not given in full) | inactive | inactive | inactive | inactive |  | inactive | inactive | inactive | inactive | inactive
c1cc(N[C@@H]2CCNC2)nc(-c2cnc3ccc(-c4cn[nH]c4)cn23)c1 | inactive | inactive | 18.7 µM (active) | 24.1 µM (active) |  | 11.8 µM (active) | 17.2 µM (active) | 20.9 µM (active) | 19.3 µM (active) | 16.6 µM (active)
Nc1nc(=O)n([C@H]2C[C@H](O)[C@@H](CO)O2)cc1F | 3.72 µM (active) | inactive | inactive | inactive | inactive |  |  | inactive | inactive | inactive
Cn1cc(CNCC2CCN(c3ncc(C(=O)NO)cn3)CC2)c2ccccc21 | 0.0935 µM (active) | 0.469 µM (active) | 0.148 µM (active) | 0.121 µM (active) |  | 0.0526 µM (active) | 0.193 µM (active) | 0.0372 µM (active) | 0.0863 µM (active) | 0.187 µM (active)
CN1CCc2c(c3ccccc3n2Cc2ccc(C(=O)NO)cc2)C1 | 20.9 µM (active) | 23.5 µM (active) | 18.7 µM (active) | 24.1 µM (active) | 16.6 µM (active) | 16.6 µM (active) |  | 18.7 µM (active) | 13.7 µM (active) | 16.6 µM (active)
COc1cc(C)c(Sc2cnc(NC(=O)c3ccc(CNC(C)C(C)(C)C)cc3)s2)cc1C(=O)N1CCN(C(C)=O)CC1 (stereo not given) | 0.743 µM (active) | inactive | inactive | 4.82 µM (active) | 3.72 µM (active) | 1.66 µM (active) | 19.3 µM (active) | 14.8 µM (active) | 4.85 µM (active) | 14.8 µM (active)
CC(C=CC1=C(C)CCCC1(C)C)=CC=CC(C)=CC(=O)Nc1ccc(O)cc1 | 3.4 µM (active) | 42.9 µM (active) | 27 µM (active) | 55.5 µM (active) | 17.1 µM (active) | 3.4 µM (active) | 12.5 µM (active) | 42.9 µM (active) | 17.7 µM (active) | 34 µM (active)
Cc1cn([C@@H]2O[C@H](CO)[C@@H](O)[C@H]2F)c(=O)[nH]c1=O | inactive | inactive | inactive | inactive |  | inactive | inactive | inactive | inactive | inactive
CON=C(C(=O)N[C@@H]1C(=O)N2C(C(=O)O)=C(CSC(=O)c3ccco3)CS[C@H]12)c1csc(N)n1 | inactive | inactive | inactive | 13.6 µM (active) |  | inactive | inactive | inactive | inactive | inactive
C[C@H](CCC(=O)O)[C@H]1CCC2C3C[C@H](O)[C@@H]4C[C@H](O)CC[C@]4(C)C3CC[C@@]21C (stereo not given in full) | inactive | inactive | inactive | inactive |  | inactive | inactive | inactive | inactive | inactive
O=C1CSC(=O)N1C(CCc1ccncc1)COc1ccc(-c2cccc([N+](=O)[O-])c2)cc1 (stereo not given) | 18.7 µM (active) | inactive | inactive | 4.82 µM (active) |  | 14.8 µM (active) | 6.85 µM (active) | inactive | 4.85 µM (active) | 
COc1ccc(Nc2nccc(NCCO)n2)cc1 | inactive | inactive | inactive | inactive |  | inactive | inactive | inactive | inactive | inactive
C[C@]12CCC(=O)C=C1[C@@H]1CC1[C@H]1[C@H]3[C@@H]4C[C@H]4[C@@]4(CCC(=O)O4)[C@@]3(C)CC[C@H]12 (stereo not given in full) | inactive | inactive | inactive | inactive | inactive |  |  | inactive | 19.3 µM (active) | inactive
CC(C)N1[N]C(=C2C=c3cc(O)ccc3=N2)c2c(N)ncnc21 | 0.59 µM (active) | 14.8 µM (active) | 5.26 µM (active) | 19.2 µM (active) | 18.7 µM (active) | 5.9 µM (active) | 0.485 µM (active) | 5.9 µM (active) | 0.273 µM (active) | 1.66 µM (active)
